ALDH1A1 inh: qHTS Assay for Inhibitors of Aldehyde Dehydrogenase 1 (ALDH1A1) | Purified ALDH1A1, NADH fluorescence, propionaldehyde substrate | Potency, µM (series often up to 75.3 µM), most hits filed as inhibitors | 220,000 tested, 7.3% active | AID 1030, 2008
HTT aggregate: qHTS Multiplex Assay to Identify Dual Action Probes in a Cell Model of Huntington: Aggregate Formation (GFP) | Potency, µM (top dose mostly 46.1 µM), usual class: inhibitors | AID 1688, 2009 | 220,000 tested, 1.1% active | PC12 HttQ103-GFP aggregates, Acumen cytometry, 40 h; active = well fitted curve in the direction sought with a large enough effect; inconclusive = small, poorly fitted or top-dose-only effect, or another doubt; inactive = no such curve, though single readings can be large; an effect the other way counts as inactive or inconclusive; also: nearly all actives have a fitted effect of over 60% in size
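Steps: seed 1500 PC12 HTTQ103-GFP cells/well; add tebufenozide, 100 nM final; add compound titration; add ATPLite reagent; quantify GFP aggregates by laser scanning cytometry.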
HPGD block: qHTS Assay for Inhibitors of HPGD (15-Hydroxyprostaglandin Dehydrogenase); purified HPGD, NADH fluorescence kinetic, PGE2 substrate; 15-hydroxyprostaglandin dehydrogenase [NAD(+)] (Homo sapiens), P15428; AID 894, 2007; Potency, µM, hits mostly inhibitors; 150,000 tested, 4.3% active
Target sequence (P15428 whole entry, looked up): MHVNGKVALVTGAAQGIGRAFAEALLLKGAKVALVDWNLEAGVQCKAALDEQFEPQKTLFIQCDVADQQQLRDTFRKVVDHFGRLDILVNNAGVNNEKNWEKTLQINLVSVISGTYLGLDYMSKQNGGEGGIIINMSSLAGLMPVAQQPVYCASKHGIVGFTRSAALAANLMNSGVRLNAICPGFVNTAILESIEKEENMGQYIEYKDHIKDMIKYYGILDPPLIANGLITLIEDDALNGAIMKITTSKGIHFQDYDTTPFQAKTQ
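20 nM HPGD preincubated 15 min at room temperature with compound in 50 mM Tris-HCl pH 8, 0.01% Tween 20. Started with 1 mM NAD+ and 30 uM prostaglandin E2; NADH fluorescence (360/450 nm) read 5 times over 30-s intervals, last minus first.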
CBFb RUNX1 block: qHTS Assay for Compounds Blocking the Interaction Between CBF-beta and RUNX1 for the Treatment of Acute Myeloid Leukemia; 230,000 tested, under 10 active; Potency, µM (doses to about 59.8 µM), usual class: inhibitors; AlphaScreen CBFb-His/RUNX1-biotin binding, biochemical; AID 1477, 2009; active = well fitted curve in the direction sought with a large enough effect; inconclusive = small, poorly fitted or top-dose-only effect, or another doubt; inactive = no such curve, though single readings can be large; an effect the other way counts as inactive or inconclusive
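AlphaScreen binding: CBFb-His and RUNX1-biotin (30 nM each) preincubated 20 min, compound added for 15 min, then nickel and streptavidin beads for 90 min, all at room temperature. Disruption of the interaction by any mechanism counts as activity.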
KDM4E inh: qHTS Assay for Inhibitors of Human Jumonji Domain Containing 2E (JMJD2E); Lysine-specific demethylase 4E (Homo sapiens), B2RXH2; JMJD2E catalytic domain, FDH-coupled NADH fluorescence (FDH is formaldehyde dehydrogenase); Potency, µM (titrated, usually from 57.1 µM), hits mostly inhibitors; 230,000 tested, 1.6% active; AID 2147, 2009; also: nearly all actives have a fitted effect of over 50% in size
Target sequence (B2RXH2 1-337 limits assumed): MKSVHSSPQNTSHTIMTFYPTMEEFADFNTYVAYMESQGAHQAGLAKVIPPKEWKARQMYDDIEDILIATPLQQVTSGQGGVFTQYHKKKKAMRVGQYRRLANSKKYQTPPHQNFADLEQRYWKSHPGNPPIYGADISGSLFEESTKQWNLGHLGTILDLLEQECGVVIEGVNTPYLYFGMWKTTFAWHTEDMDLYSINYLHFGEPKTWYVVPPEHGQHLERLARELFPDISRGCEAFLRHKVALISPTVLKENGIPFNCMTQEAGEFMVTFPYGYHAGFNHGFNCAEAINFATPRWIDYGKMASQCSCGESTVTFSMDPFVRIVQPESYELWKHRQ
HTT cytoprotect: qHTS Multiplex Assay to Identify Dual Action Probes in a Cell Model of Huntington: Cytoprotection (ATP); Potency, µM (doses to about 56.4 µM), hits mostly activators; AID 1471, 2008; 230,000 tested, 0.14% active; PC12 HTT-Q103 induced, cytoprotection, ATP luminescence, 40 h; active = well fitted curve in the direction sought with a large enough effect; inconclusive = small, poorly fitted or top-dose-only effect, or another doubt; inactive = no such curve, though single readings can be large; an effect the other way counts as inactive or inconclusive; also: nearly all actives have a fitted effect of over 45% in size
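Stable PC12 Q103-GFP cells in serum-supplemented, phenol red-free DMEM; induction by tebufenozide at 100 nM final; compound dose series; cell viability quantified luminescently from ATP.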
Large screens that a line does not name were inactive; ! = repeats disagree. Most compounds without a hit are left out; they make up all but 9.8% or so of the library. Unless noted, calls follow the shape of the dose curve; as a rule, active = well fitted inhibition curve with a large enough effect (not every such curve was filed as active); inconclusive = small, poorly fitted or top-dose-only effect, or another doubt; inactive = no such curve, though single readings can be large or run the other way.

Cn1c(NCc2ccccc2O)nc2ccccc21	ALDH1A1 inh inconclusive
O=C(Nc1nccs1)C1(S(=O)(=O)c2ccc(Cl)cc2)CC1	ALDH1A1 inh 11.2µM, HTT aggregate inconclusive (no result: HPGD block)
COC(=O)c1c(NC(=O)c2nc3ccccc3s2)sc2c1CCN(C(C)=O)C2	ALDH1A1 inh 12.6µM
COc1ccc(C(=O)/C=C/c2ccc(OC)c(O)c2)c(F)c1	HPGD block 32µM
CC1=NCCN1S(=O)(=O)c1cc([N+](=O)[O-])ccc1Cl	ALDH1A1 inh 7.9µM (no result: HPGD block)
CCOC(=O)c1cccc(S(=O)(=O)N2CCOCC2)c1	none (no result: HPGD block)
COC(=O)COc1ccc(S(=O)(=O)NCCC2=CCCCC2)cc1C	none
CC(=O)N1CCc2cc(NS(=O)(=O)c3cccs3)ccc21	HPGD block 25µM
CC1=CC(=O)c2c(O)ccc(O)c2C1=O	ALDH1A1 inh 32µM, KDM4E inh inconclusive (no result: HPGD block, CBFb RUNX1 block)
CCCCOc1cccc(C(=O)NC(=S)Nc2cccc(C(F)(F)F)c2)c1	ALDH1A1 inh 8.9µM, HTT aggregate inconclusive
Cc1ccc(OCCn2cnc(Cl)c2Cl)cc1	none (no result: HTT aggregate, HPGD block, HTT cytoprotect)
O=C(Nc1ccccc1)c1sccc1Oc1ccc([N+](=O)[O-])cc1F	ALDH1A1 inh inconclusive, CBFb RUNX1 block inconclusive (no result: HPGD block)
CC(=O)Nc1sc(N/N=C\c2ccco2)nc1-c1cccs1	ALDH1A1 inh 18µM, HPGD block 32µM
CCOC(=O)c1c(NC(=O)CCN2CCOCC2)sc2c1CC(C)(C)OC2	ALDH1A1 inh 22µM
COc1ccc(NS(=O)(=O)c2ccc(NC(=O)C3CCCO3)cc2)cc1 (stereo not drawn)	HTT aggregate inconclusive
CCOC(=O)c1c(NC(=O)CN2CCN(C(=O)c3ccco3)CC2)sc(C(N)=O)c1C	KDM4E inh inconclusive (no result: HPGD block)
O=C(CN(CCc1ccccc1)C(=O)CN1C(=O)COc2ccccc21)NCc1ccco1	ALDH1A1 inh 8.91µM
S=C(NCc1ccco1)Nc1ccc(Cl)cc1Cl	HPGD block 28.2µM
CC(C)Cn1c(C(C)C)nc([N+](=O)[O-])c1S(=O)(=O)c1ccc(F)cc1	none
O=C(Cn1cnc2ccccc2c1=O)NNC(=O)c1ccccc1	KDM4E inh inconclusive (no result: ALDH1A1 inh, HPGD block)
Cc1nc2ncnn2c(C)c1CCC(=O)N1CCOCC1	HTT aggregate inconclusive
O=C(O)CSc1nc2ccccc2c(=O)[nH]1	none
COc1ccc(O)c(/C=c2/sc3nc4cc(C)c(C)cc4n3c2=O)c1	ALDH1A1 inh inconclusive, HPGD block 7.9µM
CCOC(=O)CNc1c(-c2ccc(O)cc2)nc2ccc(Cl)cn12	ALDH1A1 inh 7.08µM, KDM4E inh inconclusive
O=C(Nc1ccccc1)c1ncoc1-c1ccc(Cl)cc1	KDM4E inh inconclusive (no result: HPGD block)
CCn1c(SCC(=O)N/N=C/c2cc(OC)c(OC)c(OC)c2)nc2ccccc21	ALDH1A1 inh 25.1µM
COC(=O)c1coc(-c2ccc(OC)cc2)c1C(=O)OC	ALDH1A1 inh inconclusive, HPGD block inconclusive, KDM4E inh inconclusive
CCN1C(=O)/C(=C/c2c(C)nn(C)c2C)SC1=S	ALDH1A1 inh 1.4µM
CCC(C)Sc1nc2c(c(=O)[nH]1)C(c1cccs1)C1=C(CCCC1=O)N2 (stereo not drawn)	ALDH1A1 inh inconclusive, HTT aggregate inconclusive (no result: HPGD block)
CCCCC(=O)Nc1cc([N+](=O)[O-])ccc1Cl	none
O=C(c1cnccn1)N1CCC2(CC1)CCN(c1ccccc1)CC2	none (no result: HTT aggregate, CBFb RUNX1 block, KDM4E inh)
Cc1ccc(-c2nnc(CSc3nncn3N)o2)cc1	none
O=C(Cc1ccccc1)c1nnc(-c2ccccc2)o1	ALDH1A1 inh 8.91µM (no result: HPGD block)
CCc1ccc(NC(=O)C2CCCN2S(=O)(=O)c2ccc3c(c2)n(C)c(=O)c(=O)n3C)cc1 (stereo not drawn)	KDM4E inh inconclusive (no result: ALDH1A1 inh, HPGD block)
O=C(CNS(=O)(=O)c1ccccc1)NCc1cccnc1	none (no result: HPGD block)
N#CCSc1nc2cc(C(=O)N3CCCC3)ccc2c(=O)n1Cc1ccccc1	ALDH1A1 inh 2.8µM
CCOC(=O)CN(c1ccccn1)S(=O)(=O)c1ccc(OC)cc1	ALDH1A1 inh inconclusive, KDM4E inh inconclusive (no result: HPGD block)
N#Cc1cccc(NCC(=O)Nc2ccc3c(c2)OCCO3)c1	ALDH1A1 inh inconclusive (no result: HPGD block)
O=C(N/N=C/c1coc2ccccc2c1=O)c1ccccc1	ALDH1A1 inh 4µM (no result: HPGD block)
N#C/C(=C\c1cc([N+](=O)[O-])ccc1Cl)C(N)=O	HTT cytoprotect 1.3µM (no result: HPGD block)
COC(=O)c1ccc(C(NC(=O)OCc2ccccc2)/C(I)=C/[C@@H](C)C(=O)NCc2ccc(C)o2)cc1 (stereo partly drawn)	ALDH1A1 inh 28.2µM (no result: HTT aggregate)
Clc1cccc(Nc2ncnc3c2cnn3-c2ccccc2)c1	ALDH1A1 inh inconclusive, HTT aggregate 22µM, HPGD block inconclusive, CBFb RUNX1 block inconclusive, KDM4E inh inconclusive
COc1cccc(/C=N/NC(=O)CNC(=O)c2ccc3c(c2)OCCO3)c1O	HTT aggregate 35µM
COc1ccc2ccccc2c1CNC(=O)CC1C(=O)NCCN1CC(C)(C)C (stereo not drawn)	HTT aggregate inconclusive (no result: ALDH1A1 inh, HPGD block)
CCCCCCCCCCCCCC[n+]1ccc(C)cc1	HTT aggregate 22.4µM (no result: ALDH1A1 inh, HPGD block, CBFb RUNX1 block, KDM4E inh)
Cc1ccccc1Nc1ncnc2c1cnn2Cc1ccccc1	none (no result: ALDH1A1 inh, HPGD block)
COC(=O)c1sc(N2C(=O)C(O)=C(C(=O)c3ccc(C)o3)C2c2ccc(F)cc2)nc1C (stereo not drawn)	ALDH1A1 inh inconclusive, HPGD block 8.9µM
CCOC(=O)C(/C=N/c1cc(C)nn1-c1ccccc1)=C(\C)O	none
Cn1c(SCC(=O)N/N=C/C=C\c2ccco2)nc2ccccc21	ALDH1A1 inh 5.97µM, HPGD block 20µM
CCc1ccc(NC(=O)c2ccc(C3SCC(=O)N3CCc3ccccc3)cc2)cc1 (stereo not drawn)	ALDH1A1 inh inconclusive
COc1cc(O)c2c(=O)cc(-c3ccccc3)oc2c1	none
CCOC(=O)c1ccc(N=Cc2nc(-c3ccccc3)oc2OC(C)=O)cc1	ALDH1A1 inh 22µM, HPGD block 16µM
COCCn1c(C)cc(C2=NNC(=Nc3ccc(Cl)cc3Cl)SC2)c1C	ALDH1A1 inh 25.1µM, HTT cytoprotect inconclusive
COC(=O)c1cccc(NC(=O)c2ccc3c(c2)C(=O)N(CC2CCCO2)C3=O)c1 (stereo not drawn)	ALDH1A1 inh 1.4µM
Cc1ccc(S(=O)(=O)Oc2ccc(N=Nc3ccc(-c4ccc(N=Nc5c(O)ccc6cc(S(=O)(=O)O)cc(S(=O)(=O)O)c56)c(C)c4)cc3C)cc2)cc1	ALDH1A1 inh inconclusive (no result: HTT aggregate, CBFb RUNX1 block, KDM4E inh)

High-throughput results: PubChem BioAssay, National Center for Advancing Translational Sciences (NCATS)
